# From PubChem BioAssay (NCATS)
# Records with an inconclusive call do not appear. Entries that show only a call come without a potency. Unmarked numbers belong to inactive results. Activity calls are given as the source filed them. Unless noted, the call rests on the fitted dose curve. Starred links: 1 amine or outer side, 2 acyl side, 3 side chain; linkers in the order of their positions; H or OH if unused. Positions of bridges follow the written chain, without caps; N, C: chain ends. Non-standard residues stand in square brackets, D forms with d. Residues, ends and D or L forms follow the SMILES beside them. ξ: configuration not given here. *: point of attachment. ΔAla(3-NHCONH2) = NC(=O)NC=C(N)C(=O)O; X1 = NC1=NCCC(C(N[*:1])C(=O)[*:2])N1; ξβ3hOrn = NCCCC(N)CC(=O)*; Dap = NC[CH](N)C(=O)O
# Experiments:
# [1] = qHTS for Inhibitors of the Functional Ribonucleoprotein Complex (vRNP) of Lassa (LASV) Arenavirus: LASV Primary Screen - GLuc reporter signal (AID 1347082; calls by dose curve; tested in HEK293 reporter line; further: nearly all actives have a fitted effect of over 60% in size; on activity change, negative = inhibition: series mostly up to about 57 µM)
# [2] = qHTS for Inhibitors of the Functional Ribonucleoprotein Complex (vRNP) of Lassa (LASV) Arenavirus: Viability assay - alamar blue signal for LASV Primary Screen (AID 1347083; calls by dose curve; tested in HEK293 reporter line; further: nearly all actives have a fitted effect of over 80% in size; on activity change, negative = reduced viability: series mostly up to about 57 µM)
# [3] = qHTS for Inhibitors of the Functional Ribonucleoprotein Complex (vRNP) of Lymphocytic Choriomeningitis Arenaviruses (LCMV): Viability assay - alamar blue signal for LCMV Primary Screen (AID 1347085; calls by dose curve; tested in HEK293 reporter line; further: nearly all actives have a fitted effect of over 80% in size; on activity change, negative = lower viability: series mostly up to about 57 µM)
# [4] = target: Nucleoprotein (Lymphocytic choriomeningitis virus (strain Armstrong)) (UniProt P09992); test: qHTS for Inhibitors of the Functional Ribonucleoprotein Complex (vRNP) of Lymphocytic Choriomeningitis Arenaviruses (LCMV): LCMV Primary Screen - GLuc reporter signal (AID 1347086); further: nearly all actives have a fitted effect of over 70% in size; on activity change, negative = inhibition: series mostly up to about 57 µM
# Potency means the concentration at half of the fitted maximal effect.
# Nucleoprotein (Lymphocytic choriomeningitis virus (strain Armstrong)), sequence (P09992 whole entry, looked up): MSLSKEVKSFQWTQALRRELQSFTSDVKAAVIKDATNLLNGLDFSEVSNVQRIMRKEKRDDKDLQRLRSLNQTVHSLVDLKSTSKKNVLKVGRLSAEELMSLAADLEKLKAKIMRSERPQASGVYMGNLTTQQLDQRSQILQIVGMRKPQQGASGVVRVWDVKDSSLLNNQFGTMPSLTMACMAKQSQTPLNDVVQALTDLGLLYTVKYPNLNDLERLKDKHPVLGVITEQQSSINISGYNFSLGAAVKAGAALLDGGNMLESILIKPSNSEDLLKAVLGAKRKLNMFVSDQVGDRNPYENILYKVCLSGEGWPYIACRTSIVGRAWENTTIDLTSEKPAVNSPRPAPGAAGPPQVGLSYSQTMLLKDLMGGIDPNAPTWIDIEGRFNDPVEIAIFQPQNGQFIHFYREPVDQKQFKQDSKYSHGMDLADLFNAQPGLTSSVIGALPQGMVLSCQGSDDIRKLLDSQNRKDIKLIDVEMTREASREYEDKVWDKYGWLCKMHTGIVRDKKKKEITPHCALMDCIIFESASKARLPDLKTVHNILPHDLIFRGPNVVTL
Structure (SMILES),Potency [1],Potency [2],Potency [3],Potency [4],"activity change, negative = inhibition [1]","activity change, negative = reduced viability [2]","activity change, negative = lower viability [3]","activity change, negative = inhibition [4]"
COc1cc(C(C)=O)ccc1OCCCN1CCC(c2noc3cc(F)ccc23)CC1,inactive,inactive,inactive,inactive,,,,
O=C(OC1C[C@H]2CC[C@@H](C1)[N+]21CCCC1)C(O)(c1ccccc1)c1ccccc1 (some centres not stated),inactive,inactive,inactive,inactive,,,,
Cc1cccc(C)c1OCC(C)N (configuration not stated),inactive,inactive,inactive,inactive,,,,
CO/N=C1\CN(c2nc3c(cc2F)c(=O)c(C(=O)O)cn3C2CC2)CC1CN (configuration not stated),inactive,inactive,inactive,inactive,,,,
OC(CCN1CCCC1)(c1ccccc1)C1CCCCC1 (configuration not stated),inactive,inactive,inactive,inactive,,,,
CO[C@H]1C=CO[C@@]2(C)Oc3c(C)c(O)c4c(O)c(c(/C=N/N5CCN(C)CC5)c(O)c4c3C2=O)NC(=O)/C(C)=C\C=C[C@H](C)[C@H](O)[C@@H](C)[C@@H](O)[C@@H](C)[C@H](OC(C)=O)[C@@H]1C,inactive,inactive,inactive,inactive,,,,
O[C@@H](c1cc(C(F)(F)F)nc2c(C(F)(F)F)cccc12)[C@H]1CCCCN1,inactive,inactive,inactive,inactive,,,,
O=C(O)c1cn(C2CC2)c2cc(N3CCNCC3)c(F)cc2c1=O,inactive,inactive,inactive,inactive,,,,
O=C(O)CCNC(=O)c1ccc(N=Nc2ccc(O)c(C(=O)O)c2)cc1,inactive,inactive,inactive,inactive,,,,
O=C(O)COCCN1CCN(C(c2ccccc2)c2ccc(Cl)cc2)CC1 (configuration not stated),inactive,inactive,inactive,inactive,,,,
CCCCOCCOCCOCc1cc2c(cc1CCC)OCO2,inactive,inactive,inactive,inactive,,,,
O=P(O)(O)C(O)(Cc1cccnc1)P(=O)(O)O,inactive,inactive,inactive,inactive,,,,
CC(C)NCC(O)c1ccc(O)c(O)c1 (configuration not stated),inactive,inactive,inactive,inactive,,,,
CN(C)c1cc(NC(=O)CNC(C)(C)C)c(O)c2c1C[C@@H]1C[C@H]3[C@H](N(C)C)C(=O)C(C(N)=O)=C(O)[C@@]3(O)C(=O)C1=C2O,inactive,inactive,inactive,inactive,,,,
CC(COc1ccccc1)N(CCCl)Cc1ccccc1 (configuration not stated),inactive,inactive,inactive,inactive,,,,
N=c1nc(N2CCCCC2)cc(N)n1O,inactive,inactive,inactive,inactive,,,,
CCCN(CCC)S(=O)(=O)c1ccc(C(=O)O)cc1,inactive,inactive,inactive,inactive,,,,
CN(C)CCc1c[nH]c2ccc(CS(=O)(=O)N3CCCC3)cc12,inactive,inactive,inactive,inactive,,,,
C[C@H]1[C@H](NC(=O)/C(=N/OC(C)(C)C(=O)O)c2csc(N)n2)C(=O)N1S(=O)(=O)O (stereo in doubt),inactive,inactive,inactive,inactive,,,,
CC(=O)O[C@]1(C(C)=O)CC[C@H]2[C@@H]3C=C(C)C4=CC(=O)CC[C@]4(C)[C@H]3CC[C@@]21C,inactive,inactive,inactive,inactive,,,,
O=C1[C@H](CC[C@H](O)c2ccc(F)cc2)[C@@H](c2ccc(O)cc2)N1c1ccc(F)cc1,inactive,inactive,inactive,inactive,,,,

Structure (SMILES),Potency [1],Potency [2],Potency [3],Potency [4],"activity change, negative = inhibition [1]","activity change, negative = reduced viability [2]","activity change, negative = lower viability [3]","activity change, negative = inhibition [4]"
COc1ccc(OC)c(C(O)CNC(=O)CN)c1 (configuration not stated),inactive,inactive,inactive,inactive,,,,
Cc1cn([C@H]2C[C@H](N=[N+]=[N-])[C@@H](CO)O2)c(=O)[nH]c1=O,inactive,inactive,inactive,inactive,,,,
CCCC(=O)Nc1ccc(OCC(O)CNC(C)C)c(C(C)=O)c1 (configuration not stated),inactive,inactive,inactive,inactive,,,,
CC[C@]1(O)C[C@H]2CN(CCc3c([nH]c4ccccc34)[C@@](C(=O)OC)(c3cc4c(cc3OC)N(C=O)[C@H]3[C@@](O)(C(=O)OC)[C@H](OC(C)=O)[C@]5(CC)C=CCN6CC[C@]43[C@@H]65)C2)C1,inactive,15.3 nM (active),6.1 nM (active),15.3 nM (active),,,,
O=C(CCCN1CCC(O)(c2ccc(Cl)cc2)CC1)c1ccc(F)cc1,inactive,inactive,inactive,inactive,,,,
CN(C)c1ccc(O)c2c1C[C@H]1C[C@H]3[C@H](N(C)C)C(=O)C(C(N)=O)=C(O)[C@@]3(O)C(=O)C1=C2O,inactive,inactive,inactive,inactive,,,,
CC(=O)Nc1nnc(S(N)(=O)=O)s1,inactive,inactive,inactive,inactive,,,,
CC[C@@H]([C@H](C)O)n1ncn(-c2ccc(N3CCN(c4ccc(OC[C@@H]5CO[C@@](Cn6cncn6)(c6ccc(F)cc6F)C5)cc4)CC3)cc2)c1=O,inactive,inactive,inactive,inactive,,,,
CN1CCN(CCCN2c3ccccc3Sc3ccc(C(F)(F)F)cc32)CC1,inactive,inactive,inactive,inactive,,,,
Oc1cn2c(n1)Nc1ccc(Cl)c(Cl)c1C2,inactive,inactive,inactive,inactive,,,,
CC(C)(C)C(=O)OCOP(=O)(COCCn1cnc2c(N)ncnc21)OCOC(=O)C(C)(C)C,inactive,inactive,inactive,inactive,,,,
CC[N+](C)(C)c1cccc(O)c1,inactive,inactive,inactive,inactive,,,,
CCOc1ccc2ccccc2c1C(=O)N[C@@H]1C(=O)N2[C@@H]1SC(C)(C)[C@@H]2C(=O)O,inactive,inactive,inactive,inactive,,,,
COC(=O)[C@H]1[C@H]2C[C@@H]3c4[nH]c5cc(OC)ccc5c4CCN3C[C@H]2C[C@@H](OC(=O)c2cc(OC)c(OC)c(OC)c2)[C@@H]1OC,inactive,inactive,inactive,inactive,,,,
CN1C(=O)CC(C)(c2ccccc2)C1=O (configuration not stated),inactive,inactive,inactive,inactive,,,,
CC(c1cc2ccccc2s1)N(O)C(N)=O (configuration not stated),inactive,inactive,inactive,inactive,,,,
CN1CCN(CCCN2c3ccccc3Sc3ccc(Cl)cc32)CC1,inactive,inactive,inactive,inactive,,,,
Cc1nc(-c2ccc(OCC(C)C)c(C#N)c2)sc1C(=O)O,inactive,inactive,inactive,inactive,,,,
C[C@](N)(Cc1ccc(O)c(O)c1)C(=O)O,inactive,inactive,inactive,inactive,,,,
COC(=O)CCc1ccc(OCC(O)CNC(C)C)cc1 (configuration not stated),inactive,inactive,inactive,inactive,,,,
CCOC(=O)c1ncn2c1CN(C)C(=O)c1cc(F)ccc1-2,inactive,inactive,inactive,inactive,,,,

Structure (SMILES),Potency [1],Potency [2],Potency [3],Potency [4],"activity change, negative = inhibition [1]","activity change, negative = reduced viability [2]","activity change, negative = lower viability [3]","activity change, negative = inhibition [4]"
CCC(C)n1ncn(-c2ccc(N3CCN(c4ccc(OC[C@H]5CO[C@](Cn6cncn6)(c6ccc(Cl)cc6Cl)O5)cc4)CC3)cc2)c1=O (some centres not stated),inactive,inactive,inactive,inactive,,,,
Cc1cc(C)cc(OCC2CNC(=O)O2)c1 (configuration not stated),inactive,inactive,inactive,inactive,,,,
CN1CC(=O)N/C1=N/C(=O)Nc1cccc(Cl)c1,inactive,inactive,inactive,inactive,,,,
C[N+]1(C)CCC(OC(=O)C(O)(c2ccccc2)C2CCCC2)C1 (configuration not stated),inactive,inactive,inactive,inactive,,,,
NC(=O)N1c2ccccc2CC(=O)c2ccccc21,inactive,inactive,inactive,inactive,,,,
CC1Cc2ccccc2N1NC(=O)c1ccc(Cl)c(S(N)(=O)=O)c1 (configuration not stated),inactive,inactive,inactive,inactive,,,,
NCCCC(N)CC(=O)NCC1NC(=O)C(CO)NC(=O)C(N)CNC(=O)C(C2CCN=C(N)N2)NC(=O)C(=CNC(N)=O)NC1=O (stereo not drawn) (H-[Dap]S[Dap](ξβ3hOrn)[ΔAla(3-NHCONH2)][X1]; lactam 1-C; configuration not given here),,,,,2.05% [at 0.757 µM],-7.39% [at 0.757 µM],-4.22% [at 0.757 µM],-2.08% [at 0.757 µM]
CCCNCC(O)COc1ccccc1C(=O)CCc1ccccc1 (configuration not stated),inactive,inactive,inactive,inactive,,,,
CC(CN1c2ccccc2Sc2ccccc21)N(C)C (configuration not stated),inactive,inactive,inactive,inactive,,,,
CC(C)C[C@H](NC(=O)[C@H](CCc1ccccc1)NC(=O)CN1CCOCC1)C(=O)N[C@@H](Cc1ccccc1)C(=O)N[C@@H](CC(C)C)C(=O)[C@@]1(C)CO1,485 nM (active),432 nM (active),544 nM (active),385 nM (active),,,,
CN(C)CCc1c[nH]c2ccc(C[C@H]3COC(=O)N3)cc12,inactive,inactive,inactive,inactive,,,,
CCOc1ccccc1OCCN[C@H](C)Cc1ccc(OC)c(S(N)(=O)=O)c1,inactive,inactive,inactive,inactive,,,,
NNc1nncc2ccccc12,inactive,inactive,inactive,inactive,,,,
OCCN1CCN(CCCN2c3ccccc3Sc3ccc(Cl)cc32)CC1,inactive,inactive,inactive,inactive,,,,
Cc1ccccc1N1C(=O)c2cc(S(N)(=O)=O)c(Cl)cc2NC1C (configuration not stated),inactive,inactive,inactive,inactive,,,,
O=C1CCC(N2C(=O)c3ccccc3C2=O)C(=O)N1 (configuration not stated),inactive,inactive,inactive,inactive,,,,
COC(=O)N[C@H](C(=O)N[C@@H](Cc1ccccc1)[C@@H](O)CN(Cc1ccc(-c2ccccn2)cc1)NC(=O)[C@@H](NC(=O)OC)C(C)(C)C)C(C)(C)C,inactive,inactive,inactive,inactive,,,,
Cn1cnc2c(F)c(Nc3ccc(Br)cc3Cl)c(C(=O)NOCCO)cc21,inactive,inactive,inactive,inactive,,,,
N[C@@H](C(=O)N[C@@H]1C(=O)N2C(C(=O)O)=C(Cl)CS[C@H]12)c1ccccc1,inactive,inactive,inactive,inactive,,,,
CCOC(=O)N1CCC(=C2c3ccc(Cl)cc3CCc3cccnc32)CC1,inactive,inactive,inactive,inactive,,,,
COC(=O)Nc1nc2ccc(C(=O)c3ccccc3)cc2[nH]1,inactive,3430 nM (active),6850 nM (active),5440 nM (active),,,,
